Assay results as given in the supplement of paper PMC13380429.

Tested on: Vero E6 infected with SARS-CoV-2
Assay: inhibition of SARS-CoV-2 cytopathic effect; higher = more antiviral protection, active = above 15
Settings: 48 h

Measured: inhibition of SARS-CoV-2 cytopathic effect

CC(C)(C)NC[C@H](O)COc1nsnc1N1CCOCC1 [timolol]
inactive: 1 nM -1.77% | 8.33 nM 0.61% | 100 nM -1.85% | 833.33 nM 3.77% | 10000 nM 0.96%

Cc1c2oc3c(C)ccc(C(=O)N[C@@H]4C(=O)N[C@H](C(C)C)C(=O)N5CCC[C@H]5C(=O)N(C)CC(=O)N(C)[C@@H](C(C)C)C(=O)O[C@@H]4C)c3nc-2c(C(=O)N[C@@H]2C(=O)N[C@H](C(C)C)C(=O)N3CCC[C@H]3C(=O)N(C)CC(=O)N(C)[C@@H](C(C)C)C(=O)O[C@@H]2C)c(N)c1=O [dactinomycin]
inactive: 1 nM -0.42% | 8.33 nM 3.96% | 100 nM -3.53% | 833.33 nM -8.77% | 10000 nM -14.8%

Cc1cc(Nc2cc(C)c(C#N)c(N[C@@H](C)CCCC(C)(C)O)n2)n[nH]1
inactive: 1 nM -1.85% | 8.33 nM -0.28% | 100 nM -1.25% | 833.33 nM -6.81% | 10000 nM -8.95%

Cc1c(Cl)cccc1Nc1ccccc1C(=O)O [tolfenamic-acid]
inactive: 1 nM -1.57% | 8.33 nM -0.57% | 100 nM 1.25% | 833.33 nM 0.34% | 10000 nM -0.7%

CC(C)/N=c1\cc2n(-c3ccc(Cl)cc3)c3ccccc3nc-2cc1Nc1ccc(Cl)cc1 [clofazimine]
inactive: 1 nM -2.49% | 8.33 nM 0.21% | 100 nM -2.66% | 833.33 nM 6.27% | 10000 nM -0.63%

COc1cc2nc(N3CCN(C(=O)C4CCCO4)CC3)nc(N)c2cc1OC (stereo not given) [terazosin]
inactive: 1 nM 1.36% | 8.33 nM -0.59% | 100 nM -1.51% | 833.33 nM -0.05% | 10000 nM 1.35%

COCCCC/C(=N\OCCN)c1ccc(C(F)(F)F)cc1 [fluvoxamine]
inactive: 1 nM 6.3% | 8.33 nM 3.03% | 100 nM -1.16% | 833.33 nM -0.69% | 10000 nM -6.73%

C[C@]12CCC(=O)C=C1C=C[C@@H]1[C@@H]2CC[C@@]2(C)[C@H]1CC[C@@]21CCC(=O)O1 [canrenone]
inactive: 1 nM -1.44% | 8.33 nM -1.41% | 100 nM -2.85% | 833.33 nM -2.53% | 10000 nM 6.34%

CNC(=S)C1(c2ccccn2)CCCS1 (stereo not given) [picartamide]
inactive: 1 nM -4.38% | 8.33 nM 0.23% | 100 nM -0.26% | 833.33 nM 2.39% | 10000 nM 6.75%

CC[C@H]1[C@@H](O)[C@@H]2[C@H](CC[C@]3(C)[C@@H]([C@H](C)CCC(=O)O)CC[C@@H]23)[C@@]2(C)CC[C@@H](O)C[C@@H]12 [obeticholic-acid]
inactive: 1 nM 0.365% | 8.33 nM 1.41% | 100 nM 1.03% | 833.33 nM 2.73% | 10000 nM 1.65%

CCn1c2ccccc2c2cc(CNCc3ccccc3OC)ccc21
inactive: 1 nM 3.14% | 8.33 nM 2.16% | 100 nM 0.25% | 833.33 nM -1.14% | 10000 nM -6.1%

O=C1CN=C(c2cccc(Br)c2)c2oc3ccccc3c2N1
inactive: 1 nM -2.75% | 8.33 nM -1.3% | 100 nM -1.9% | 833.33 nM 0.38% | 10000 nM 0.75%

CCCCc1nc(Cl)c(CO)n1Cc1ccc(-c2ccccc2-c2nnn[nH]2)cc1 [losartan]
inactive: 1 nM 0.46% | 8.33 nM 1.87% | 100 nM -0.81% | 833.33 nM -2.88% | 10000 nM -1.4%

Cc1ccc(S(=O)(=O)c2ccc([N+](=O)[O-])o2)cc1
inactive: 1 nM 0.14% | 8.33 nM 0.39% | 100 nM 2.55% | 833.33 nM 13.5% | 10000 nM -21.6%
